Screening results (PubChem)
This is a sample that favours compounds with a hit; in the whole collection about 3.5% have one here.
TEAD-YAP block = TEAD-YAP interaction inhibition. HEK-TIYL cells, TEAD-Gal4/YAP UAS-luciferase luminescence. inhibition, % at 9.12 µM. 1.4% of 640,000 active; in the data active = inhibition above about 32%;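 note: 0% = median of test compound wells and 100% = reference inhibitor wells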
GPR151 activ = activates the human receptor GPR151; activation, % at 11.2 µM; 1% of 650,000 active; Q8TDV0; AID 1508602; PathHunter beta-arrestin GPR151 cells, luminescence; in the data active = activation above about 4.9%;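 note: 0% = median of compound wells and 100% = cells with positive control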
FBW7 act = human FBW7 E3 ligase activation, primary screen | normalized activity (activation), % at 26.1 µM | 0.13% of 650,000 active | AlphaScreen FBW7–phospho-cyclin E peptide binding, activator screen; in the data active = normalized activity above about 1.9%;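 note: purified mutant Fbw7 with reduced substrate affinity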
MITF inh = human MITF inhibition, primary screen; O75030; 0.91% of 650,000 active; inhibition, % at 2.6 µM; AlphaScreen MITF homodimerization, bead proximity signal; in the data active = inhibition above about 50%;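 note: 0% = vehicle wells with protein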
GPR151 confirm = human GPR151 activation, confirmation screen; shares compounds with GPR151 activ; GPR151 PathHunter beta-arrestin cells, luminescence, 90 min; % of EA-reagent control over plate median; activation, % at 11.2 µM; 6,700 tested, under 10 active; AID 1508609;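 active = mean percent activation across replicates above the confirmation screen cutoff of 4.91%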
GPR119 ag = counter-screen for GPR151 activators: effect on human GPR119 | activation, % at 11.2 µM | AID 1508611 | shares compounds with GPR151 activ | 0.3% of 6,700 active | GPR119 PathHunter beta-arrestin cells, luminescence, 90 min; 0 = compound-well median, 100 = enzyme-acceptor control;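 active = mean percent activation in the counterscreen above 29.09%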;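 note: counterscreen on off-target GPR119 to flag nonselective hits from the GPR151 activator screen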
Target sequence (Q8TDV5 whole entry, looked up): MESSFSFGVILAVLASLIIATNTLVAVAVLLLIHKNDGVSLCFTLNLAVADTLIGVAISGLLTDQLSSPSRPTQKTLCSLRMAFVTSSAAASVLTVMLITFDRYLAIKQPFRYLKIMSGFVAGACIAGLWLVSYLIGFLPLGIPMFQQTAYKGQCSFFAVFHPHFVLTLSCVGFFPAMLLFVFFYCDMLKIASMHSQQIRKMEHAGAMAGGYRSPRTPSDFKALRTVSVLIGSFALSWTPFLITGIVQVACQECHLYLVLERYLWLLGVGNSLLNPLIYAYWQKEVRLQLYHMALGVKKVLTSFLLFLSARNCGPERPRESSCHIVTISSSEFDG
Active calls of the source: *; x = not tested or not shown; ! = repeats disagree.

SMILES	TEAD-YAP block	GPR151 activ	FBW7 act	MITF inh	GPR151 confirm	GPR119 ag
CN(C)CCNC(=S)Nc1ccc(C(=O)O)cc1	0	10*	0	-3	0	-4
Cc1cc(Nc2ccc(-n3cnnn3)cc2)n2ncnc2n1	6	0	0	7	x	x
COc1ccc(C)cc1NC(=O)c1cnc(N2CCN(c3ncccn3)CC2)c2ccccc12	11	-1	0	11	x	x
CCOc1cn(-c2ccc(F)cc2)nc1C(=O)Nc1ccc(OC)c(OC)c1	7	-1	0	12	x	x
Cc1ccc(C)c(NCC(O)Cn2c3ccc(Cl)cc3c3cc(Cl)ccc32)c1 (stereo unspecified)	0	-1	1	9	x	x
CCOC(=O)C1CCN(Cc2cccc(OC)c2O)CC1	-3	0	0	19	x	x
COc1ccc(OC)c(NP2(=O)C=C(c3ccccc3)OC(c3ccccc3)=C2)c1	1	2	0	1	x	x
CCOc1ccccc1CN1CCN(S(=O)(=O)c2ccccc2[N+](=O)[O-])CC1	-9	5.7*	0	37	0	11
Cc1ccc(N2CC(NC(=O)C3CCCC3)CC2=O)cc1C (stereo unspecified)	6	5.5*	0	-15	1	6
CCSC(=N)N	12	7.1*!	0	-5	0	4
CC(=O)Nc1ccc(Nc2nc(Nc3cccc(N(C)C)c3)ncc2C)cc1	8	5.5*	0	7	-1	-12
COc1ccc(CCNC(=O)CN2N=C(c3ccc(C)cc3)CCC2=O)cc1OC	-7	6.7*	0	-6	1	-2
COc1ccc(-c2nc(NC3CCN(Cc4ccccc4)CC3)c3ncn(C4CCCCC4)c3n2)cc1	-1	5.8*	0	2	-1	-8
Cc1cnc(Nc2ccncn2)nc1NC1CC1	3	5.7*	0	-6	1	0
CCOC(=O)C1=C(C)NC2=C(C(=O)CC(c3ccc(OC)cc3)C2)C1c1ccccc1OC(C)C (stereo unspecified)	-5	1	0	17	x	x
N=C1S/C(=C\c2ccc(OCc3ccccc3F)cc2)C(=O)N1c1ccccc1Cl	-20	-1	0	0	x	x
O=S(=O)(NC12CC3CC(CC(C3)C1)C2)c1cccc(S(=O)(=O)N2CCOCC2)c1	2	-1	0	4	x	x
Cc1ccccc1NC(=O)NC1(C(=O)N2CCN3CCCC3C2)CCCCC1 (stereo unspecified)	-1	12*	0	0	0	-1
COc1ccc(C(=O)N2CCN(Cc3cc(OC)c(OC)c(OC)c3)CC2)cc1OC	-2	0	0	32	x	x
O=C(NCC(=O)N1CCN(c2ccccc2)CC1)c1c(F)cccc1F	-9	6.0*	0	-3	1	9
CC(C)n1c(Nc2ccc3ncccc3c2)nc2c(NCCN3CCOCC3)ncnc21	-4	6.4*	0	14	0	0
CCOC(=O)C1CCCN(C2CCN(C)CC2)C1 (stereo unspecified)	-3	0	1	28	x	x
CCOc1ccc2[nH]c(C)c(CN(C)C)c(=O)c2c1	-4	6.8*	0	-1	0	4
Cc1ccc2nc(NC(=S)NC(=O)c3ccco3)sc2c1	-71	0	0	4	x	x
COc1ccc(-c2nc(NCCOc3ccccc3)c3ncn(Cc4ccc(C(F)(F)F)cc4)c3n2)cc1	8	4.9*	0	12	-1	-7
SMILES	TEAD-YAP block	GPR151 activ	FBW7 act	MITF inh	GPR151 confirm	GPR119 ag
COc1ccc(NC(=O)/C(C#N)=C/c2c(Oc3ccccc3)nc3ccccn3c2=O)cc1	1	0	0	9	x	x
O=C(Nc1ccc2oc(-c3ccc(Br)cc3)nc2c1)c1cc([N+](=O)[O-])ccc1Cl	-8	6.6*	1	16	0	3
CCOC(=O)c1c(NC(=O)c2ccccc2F)sc(C(=O)Nc2ccccc2C)c1C	-5	7.9*	0	3	1	13
O=C(Nc1cccc(N2CCC(NCc3cccnc3)CC2)c1)C1CC1	-9	5.5*	0	0	1	19
Cn1c(SCC(=O)Nc2ccc(C(=O)O)cc2)nnc1-c1ccncc1	6	3	0	4	x	x
CCCCOc1ccc(OCC(=O)N/N=C/c2cccc(OC)c2)cc1	1	5.7*	0	-5	0	-4
